Molecules are shown by their SMILES. Screen size: about 39,000 compounds; about 1,500 (3.8%) were called active. This is one part of a sample in which actives are shown more often than they occur.

This assay concerns HSkMC (human skeletal muscle cells). The assay can be described thus: cytotoxicity call (relative viability < 0.9). To be noted: 10 µM.
For the molecule `COc1ccc(S(=O)(=O)N(C)C[C@@H]2OCCCC[C@H](C)Oc3ccc(NC(=O)Nc4ccccc4)cc3C(=O)N([C@@H](C)CO)C[C@@H]2C)cc1`, the cytotoxicity call was “inactive”.
On to `C[C@@H]1CN([C@H](C)CO)C(=O)c2cc(NC(=O)Nc3ccc4c(c3)OCO4)ccc2O[C@@H](C)CCCCO[C@H]1CN(C)S(=O)(=O)c1cccs1`, for which the cytotoxicity call was “inactive”.
For `COc1ccc2c3c(n(c2c1)C)[C@H](CO)N(C[C@]13CN(Cc2cccc(c2)F)C1)C(=O)C1CCOCC1`, the cytotoxicity call was “inactive”.
As for `O=[N+]([O-])c1ccc(NCCNCCO)cc1`, the cytotoxicity call is “inactive”.
To `COc1ccc(Oc2cc(NCCC(F)(F)F)c3ncc(-c4ccc(C(=O)NC5CC5)c(C)c4)n3n2)c(F)c1F` belongs “active”; to `C[C@@H]1CN([C@@H](C)CO)S(=O)(=O)c2ccc(C#CC3CC3)cc2O[C@H]1CN(C)Cc1ccc(F)cc1`, “inactive”; to `C[C@@H]1CCCCO[C@H](CN(C)Cc2ccccc2)[C@H](C)CN([C@H](C)CO)C(=O)c2cc(NC(=O)Nc3ccc(C(F)(F)F)cc3)ccc2O1`, “active”.
In the case of `C[C@H](CO)N1C[C@H](C)[C@@H](CN(C)C(=O)C2CCCCC2)OCCCC[C@H](C)Oc2ccc(NS(=O)(=O)c3cccs3)cc2C1=O`, the cytotoxicity call is “inactive”.
To `O=C(O)CCNC(=O)c1cccc([N+](=O)[O-])c1` belongs “inactive”.
Regarding `CS(=O)(=O)Nc1ccc2c(c1)[C@H]1C[C@H](CC(=O)NCc3ccc(-c4ccccc4)cc3)O[C@@H](CO)[C@H]1O2`, the cytotoxicity call was “inactive”.
The value for `COc1ccc(C#Cc2cnc3c(c2)C(=O)N([C@@H](C)CO)C[C@H](C)[C@H](CN(C)CC2CCOCC2)O3)cc1` was “inactive”; that for `C[C@H](CO)N1C[C@H](C)[C@H](CN(C)Cc2ccc(C(F)(F)F)cc2)Oc2ccc(NC(=O)Nc3ccc4c(c3)OCO4)cc2CC1=O` was “inactive”.
The value for `Cc1ccc(S(=O)(=O)Nc2ccc3c(c2)C(=O)N([C@H](C)CO)C[C@@H](C)[C@H](CN(C)C(=O)Nc2ccc(F)cc2)OCCCC[C@@H](C)O3)cc1` was “active”.
As to `C[C@H]1CN([C@@H](C)CO)C(=O)Cc2cc(NC(=O)C3CCCCC3)ccc2O[C@@H]1CN(C)Cc1ccc(C(F)(F)F)cc1`, the cytotoxicity call was “inactive”.
To `Cc1ccc(S(=O)(=O)Nc2ccc3c(c2)C(=O)N([C@H](C)CO)C[C@@H](C)[C@H](CN(C)CC2CCCCC2)OCCCC[C@@H](C)O3)cc1` belongs “inactive”; to `C[C@@H]1CN([C@@H](C)CO)C(=O)c2c(c3ccccc3n2C)-c2ccccc2CO[C@H]1CN(C)S(=O)(=O)c1cn(C)cn1`, “inactive”.
As for `C[C@H]1CN([C@@H](C)CO)C(=O)c2cccc(NC(=O)Nc3ccc(C(F)(F)F)cc3)c2O[C@@H]1CN(C)Cc1ccc(Oc2ccccc2)cc1`, the cytotoxicity call was “inactive”.
With `C[C@@H]1CN([C@@H](C)CO)S(=O)(=O)c2ccc(/C=C/c3ccccc3)cc2O[C@@H]1CN(C)C(=O)Nc1cc(F)ccc1F`, the cytotoxicity call is “inactive”.
To `CN(C)c1ncnc2c1ncn2[C@H]1O[C@@H](CO)[C@@H](N)[C@@H]1O` belongs “inactive”.
The value for `C[C@H](CO)N1C[C@H](C)[C@@H](CN(C)Cc2ccccc2)OCCCC[C@H](C)Oc2ccc(NC(=O)Nc3ccc4c(c3)OCO4)cc2C1=O` was “inactive”; that for `C[C@@H]1CN([C@@H](C)CO)C(=O)c2cc(C#CC3(O)CCCC3)cnc2O[C@@H]1CN(C)C(=O)C1CCOCC1` was “inactive”; that for `Clc1ccc(CSC(Cn2ccnc2)c2ccc(Cl)cc2Cl)cc1.O=[N+]([O-])O` (stereo not given) was “active”.
Consider `C[C@H]1CN([C@@H](C)CO)C(=O)c2cc(NC(=O)Nc3ccccc3)ccc2O[C@@H]1CN(C)Cc1ccc(C(F)(F)F)cc1`, for which the cytotoxicity call was “inactive”.
As for `C[C@@H]1CN([C@@H](C)CO)C(=O)c2cccc(NC(=O)Nc3ccccc3)c2O[C@@H]1CN(C)C(=O)Nc1ccc(C(F)(F)F)cc1`, the cytotoxicity call is “inactive”.
To `C[C@@H]1CN([C@H](C)CO)C(=O)c2cc(NC(=O)Nc3ccc(C(F)(F)F)cc3)ccc2O[C@@H](C)CCCCO[C@H]1CN(C)Cc1ccccc1` belongs “active”; to `C=CC[C@@H](CC(=O)N[C@H](CO)Cc1ccccc1)C(=O)NC[C@H](OC(=O)[C@@H](CC=C)Cc1ccc(F)cc1)c1ccccc1`, “active”.
To `C[C@@H]1CCCCO[C@H](CN(C)Cc2ccccc2)[C@@H](C)CN([C@H](C)CO)C(=O)c2cc(NC(=O)Nc3ccc(C(F)(F)F)cc3)ccc2O1` belongs “active”.
The value for `CO[C@@]1(NC(=O)[C@@H](C(=O)O)c2ccc(O)cc2)C(=O)N2C(C(=O)O)=C(CSc3nnnn3C)CO[C@@H]21` was “inactive”; that for `C[C@H](CO)N1C[C@H](C)[C@@H](CN(C)Cc2ccc(Oc3ccccc3)cc2)Oc2ccc(NC(=O)Nc3ccc(F)cc3)cc2C1=O` was “inactive”.
For `C=CC(=O)N[C@H]1CCCN(CC)C1`, the cytotoxicity call was “inactive”.
With `C[C@H]1CN([C@@H](C)CO)C(=O)c2c(c3ccccc3n2C)-c2ccccc2CO[C@@H]1CN(C)Cc1ccc(C(F)(F)F)cc1`, the cytotoxicity call was “inactive”.
The value for `C[C@@H]1CCCCO[C@H](CN(C)S(=O)(=O)c2cccs2)[C@@H](C)CN([C@H](C)CO)C(=O)c2cc(NC(=O)Nc3ccc(C(F)(F)F)cc3)ccc2O1` was “inactive”; that for `COC(=O)CCC(C)C1CCC2C3C(O)CC4CC(O)CCC4(C)C3CC(O)C12C` (stereo not given) was “inactive”; that for `COc1ccc2c3c([nH]c2c1)[C@H](CO)N(C[C@]13CCN(CCc2ccccc2)CC1)C(=O)CN1CCOCC1` was “inactive”.
To `C[C@@H]1CN([C@@H](C)CO)C(=O)c2cc(NS(=O)(=O)c3ccc(Cl)cc3)ccc2O[C@@H]1CN(C)Cc1ccc(C(F)(F)F)cc1` belongs “active”; to `COCC(=O)Nc1ccc2c(c1)C(=O)N(C)C[C@@H](OC)[C@@H](C)CN(C(=O)Cc1cccnc1)[C@@H](C)CO2`, “inactive”.
Turning to `C[C@H](CO)N1C[C@H](C)[C@@H](CN(C)Cc2ccc(Cl)c(Cl)c2)Oc2ccc(NC(=O)Nc3ccc(C(F)(F)F)cc3)cc2CC1=O`, the cytotoxicity call was “active”.
In the case of `C[C@@H]1CN([C@H](C)CO)C(=O)Cc2cc(NC(=O)Cn3cnnn3)ccc2O[C@@H]1CN(C)C(=O)Nc1ccc(C(F)(F)F)cc1`, the cytotoxicity call was “inactive”.
For the molecule `O=C(C[C@@H]1CC=CC[C@@H](NC(=O)OCC2c3ccccc3-c3ccccc32)C(=O)OC[C@@H](Cc2ccccc2)NC1=O)N[C@@H](CO)Cc1ccccc1`, the cytotoxicity call was “inactive”.
`C[C@@H]1CN([C@@H](C)CO)C(=O)c2cc(NS(=O)(=O)c3cn(C)cn3)ccc2O[C@@H](C)CCCCO[C@@H]1CN(C)S(=O)(=O)c1ccccc1`: the cytotoxicity call is “inactive”.
On to `O=C(C[C@H]1CC[C@H]2[C@@H](COC[C@@H](O)CN2S(=O)(=O)c2ccc(Cl)cc2)O1)N[C@H]1CCN(Cc2ccccc2)C1`, for which the cytotoxicity call was “inactive”.
As for `Cc1noc(C)c1S(=O)(=O)Nc1ccc2c(c1)C(=O)N([C@H](C)CO)C[C@@H](C)[C@H](CN(C)S(=O)(=O)c1cn(C)cn1)OCCCC[C@@H](C)O2`, the cytotoxicity call is “inactive”.
On to `C[C@@H]1CN([C@H](C)CO)C(=O)Cc2cc(NC(=O)Nc3ccccc3)ccc2O[C@H]1CN(C)S(C)(=O)=O`, for which the cytotoxicity call was “inactive”.
Turning to `COCCNC(=O)C[C@@H]1CC[C@H]2[C@@H](COc3ccc(NS(=O)(=O)c4ccc(Cl)cc4)cc3C(=O)N2C)O1`, the cytotoxicity call was “inactive”.
To `COc1ccc(CN(C)C[C@H]2OCCCC[C@H](C)Oc3ccc(NC(=O)Nc4cccc5ccccc45)cc3C(=O)N([C@@H](C)CO)C[C@H]2C)cc1` belongs “inactive”; to `CC(CCC(=O)O)C1CCC2C3C(O)CC4CC(O)CCC4(C)C3CC(O)C12C` (stereo not given), “inactive”; to `Cc1ncc([N+](=O)[O-])n1C`, “inactive”.
The value for `CO[C@@H]1CN(C)C(=O)c2ccc(NS(C)(=O)=O)cc2OC[C@@H](C)N(S(C)(=O)=O)C[C@H]1C` was “inactive”; that for `C[C@@H]1CCCCO[C@@H](CN(C)C(=O)Nc2cccc3ccccc23)[C@@H](C)CN([C@@H](C)CO)C(=O)c2cc(NS(=O)(=O)c3ccc(Cl)cc3)ccc2O1` was “inactive”; that for `C[C@@H]1CN([C@H](C)CO)C(=O)c2c(c3ccccc3n2C)-c2ccccc2CO[C@@H]1CN(C)Cc1ccc(F)cc1` was “inactive”.
To `C[C@@H]1CN([C@H](C)CO)C(=O)Cc2cc(NC(=O)Nc3ccc(C(F)(F)F)cc3)ccc2O[C@H]1CN(C)C(=O)Nc1ccc(C(F)(F)F)cc1` belongs “active”; to `COc1ccc(NC(=O)Nc2ccc3c(c2)C(=O)N([C@@H](C)CO)C[C@H](C)[C@@H](CN(C)Cc2ccc(C(F)(F)F)cc2)OCCCC[C@H](C)O3)cc1`, “inactive”.
Consider `COc1ccc(CN(C)C[C@@H]2Oc3ccc(NC(=O)C4CC4)cc3CC(=O)N([C@@H](C)CO)C[C@@H]2C)cc1`, for which the cytotoxicity call was “inactive”.
To `O=[N+]([O-])c1ccc(Oc2ccc(-c3ccccc3)cc2)cc1` belongs “inactive”; to `C[C@@H]1CN([C@H](C)CO)C(=O)c2cc(NC(=O)Nc3ccc(C(F)(F)F)cc3)ccc2O[C@@H](C)CCCCO[C@@H]1CN(C)Cc1ccncc1`, “active”.
To `C[C@@H]1CN([C@H](C)CO)C(=O)Cc2cc(NC(=O)Nc3ccc4c(c3)OCO4)ccc2O[C@@H]1CN(C)Cc1ccc(C(F)(F)F)cc1` belongs “active”; to `COc1ccc(NC(=O)Nc2ccc3c(c2)C(=O)N([C@@H](C)CO)C[C@@H](C)[C@H](CN(C)Cc2ccc(C(F)(F)F)cc2)O3)cc1`, “inactive”.
The value for `COc1ccc(S(=O)(=O)Nc2ccc3c(c2)C(=O)N([C@H](C)CO)C[C@H](C)[C@H](CN(C)S(C)(=O)=O)OCCCC[C@@H](C)O3)cc1` was “inactive”.
In the case of `COc1ccc(S(=O)(=O)Nc2ccc3c(c2)CC(=O)N([C@H](C)CO)C[C@@H](C)[C@H](CN(C)C(=O)Nc2c(C)noc2C)O3)cc1`, the cytotoxicity call is “inactive”.
Regarding `CO[C@@H]1CN(C)C(=O)c2cc(NS(=O)(=O)CC(F)(F)F)ccc2OC[C@@H](C)N(C(=O)NC(C)C)C[C@@H]1C`, the cytotoxicity call was “inactive”.
The value for `Cc1cc(C(=O)Nc2cccc3c2O[C@H](CN(C)Cc2ccncc2)[C@H](C)CN([C@H](C)CO)C3=O)n(C)n1` was “inactive”.
Consider `COc1ccc(S(=O)(=O)Nc2ccc3c(c2)CC(=O)N([C@H](C)CO)C[C@H](C)[C@@H](CN(C)S(=O)(=O)c2ccccc2)O3)cc1`, for which the cytotoxicity call is “inactive”.
Take `C[C@H]1CN([C@@H](C)CO)C(=O)c2cccc(NC(=O)Nc3ccccc3)c2O[C@H]1CN(C)Cc1ccc(C(F)(F)F)cc1`: the cytotoxicity call is “inactive”.
For `C[C@H]1CN([C@@H](C)CO)C(=O)c2cc(/C=C/c3ccccc3)cnc2O[C@@H]1CN(C)S(=O)(=O)c1cn(C)cn1`, the cytotoxicity call is “inactive”.
In the case of `C[C@H]1CN([C@@H](C)CO)C(=O)c2cccc(NC(=O)Nc3ccccc3)c2O[C@H]1CN(C)Cc1ccc(Cl)c(Cl)c1`, the cytotoxicity call is “inactive”.

These data come from the antibiotic and cytotoxicity screens of Wong et al. (2023).
